Our source for the growth values is PubChem BioAssay (NCI).

“And” between values parts separate entries of the source, which are not always exact repeats. Equal values may be shown once. About 83,000 compounds went through this panel and 20% of them were active in at least one assay; those are over-represented in the sample as a whole.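 A percent growth of 40 corresponds to 60% growth inhibition; 0 means no net growth; -100 means all cells died. Active threshold: below 10.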 Unmarked numbers belong to inactive results. The source made the active and inactive calls.

Assay in all cases: NCI-60 one-dose screen, 48 h (100 = growth as untreated, 0 = no growth, -100 = all killed)
Common to all, as to settings: 10 µM unless noted

Assay [1] concerns SR leukemia.
For assay [2], the system named is RPMI-8226 leukemia.
Assay [3] concerns OVCAR-8 ovarian.
Assay [4] deals with OVCAR-5 ovarian.
In assay [5] the test system is OVCAR-4 ovarian.
In assay [6] the test system is SK-OV-3 ovarian.
Assay [7] has as its system IGROV1 ovarian.
Assay [8] has as its system OVCAR-3 ovarian.
The test system of assay [9] is HS 578T breast.
The subject of assay [10] is NCI/ADR-RES ovarian.
Assay [11] has as its system T-47D breast.
Assay [12] has as its system BT-549 breast.
Assay [13] concerns MDA-MB-435 melanoma.
Assay [14] concerns SW-620 colon.
The test system of assay [15] is MCF7 breast.
Assay [16] relates to HCT-116 colon.
Assay [17] concerns HCC-2998 colon.
In assay [18] the test system is KM12 colon.
The subject of assay [19] is MDA-MB-468 breast.

As for `Cc1nn(-c2ccccc2)c2nc(C)n(CC(=O)N/N=C/c3cccc([N+](=O)[O-])c3)c(=O)c12`, the growth is 85.8% in assay [1]; 85.3% in [2]; 98.5% in [3]; 109% in assay [4]; 91.2% in [5]; 92.8% in assay [6]. For the same molecule, the growth in [7] was 91.8%; in assay [8] it was 106%; in [9] it was 92.7%; in assay [10], 97%; in assay [11], 77.6%; in assay [12] it was 82.8%. Moreover, the growth in assay [13] is 101%; in assay [14], 101%; in assay [15], 85.5%; in assay [16] it was 87.6%; in [17], 116%; in [18], 101%. Also, the growth in assay [19] was 93.3%.

On to `COc1ccc2[nH]cc(-c3cc4nc(-c5cn(C)c6ncc(Br)cc56)cc(N)n4n3)c2c1`, for which the growth in [1] was -16.1% (active); in [2] it was -6.2% (active); in assay [3], -55.2% (active); in assay [4], -83.6% (active); in assay [5], -36.5% (active); in assay [6], -42.6% (active). The growth in assay [7] is -77.3% (active); in assay [8], -67.3% (active); in assay [9], -27.8% (active); in [10], -44.8% (active); in assay [11] it was -62.7% (active); in [12], -57.3% (active). The growth in [13] is -61.6% (active); in assay [14], -74.4% (active); in assay [15], -59.7% (active); in assay [16] it was -95.9% (active); in [17], -95% (active); in [18] it was -49.8% (active). In addition, the growth in assay [19] is -83.1% (active).

With `CN(C)CCOc1ccc(C(=O)C2[C@H](c3ccc(Cl)cc3)[C@@H](c3ccccc3)NC23C(=O)Nc2ccc(Cl)cc23)cc1` (some centres not stated), the growth is -77.4% (active) in assay [1]; -43.6% (active) in assay [2]; -67.9% (active) in [3]; -79.2% (active) in assay [4]; -91.5% (active) in assay [5]; -86.4% (active) in assay [6]. Besides, the growth is -87% (active) in assay [7]; -51.4% (active) in assay [8]; -29.4% (active) in assay [9]; -90.7% (active) in assay [10]; -81.7% (active) in assay [11]; -97.6% (active) in [12]. For the same molecule, the growth is -96.2% (active) in assay [13]; -87.2% (active) in [14]; -81.5% (active) in assay [15]; -91% (active) in assay [16]; -91.8% (active) in assay [17]; -67.1% (active) in assay [18]. Besides, in [19], the growth is -92.3% (active).

On to `CC(=O)Nc1cccc(-n2c(COc3ccc(Br)cc3)nc3ccccc32)c1`, for which the growth in assay [1] is 79.1% and 87.9%; in assay [2], 87.2% and 107%; in [3], 113% and 114%; in assay [4] it was 105% and 109%; in [5], 88.1% and 101%; in assay [6] it was 76.5% and 107%. The growth in assay [7] is 90.7% and 111%; in assay [8] it was 96.9% and 97.7%; in assay [9], 78.2% and 106%; in [10], 89.3% and 104%; in assay [11], 88.5% and 109%; in [12], 109% and 97.2%. In addition, the growth in assay [13] is 107% and 103%; in assay [14], 97.9% and 103%; in assay [15], 82.3% and 97.2%; in assay [16] it was 101% and 102%; in assay [17] it was 129% and 112%; in [18], 103% and 101%. In addition, in [19], the growth is 81.7% and 102%.

With `CNS(=O)(=O)N1CCc2c(Br)c3c(c(OC)c2C1CCc1ccccc1)OCO3` (configuration not stated), the growth is 4.75% (active) in [1]; 2.66% (active) in assay [2]; 9.92% (active) in assay [3]; -40% (active) in assay [4]; -2.26% (active) in [5]; 16.2% in [6]. For the same molecule, the growth was -6.68% (active) in assay [7]; -48.8% (active) in assay [8]; -22.4% (active) in [9]; -10.9% (active) in assay [10]; 6.69% (active) in [11]; -68.8% (active) in assay [12]. Also, the growth in assay [13] was -67.9% (active); in assay [14], 8.53% (active); in assay [15], -22.3% (active); in assay [16] it was -16.8% (active); in assay [17], -12.7% (active); in [18], 2.02% (active). The growth in [19] is -63.1% (active).

`COc1cc(C2CC(c3ccc(F)cc3)=Nc3c(N)nc(N)nc3N2)ccc1Oc1nc(Nc2ccc(F)cc2)nc(N(C)C)n1` (configuration not stated): the growth in [1] is -21.5% (active); in assay [2], 15.7%; in assay [3], 63%; in assay [4], 100%; in [5], 23.5%; in [6], 86.8%. Also, the growth in assay [7] is 51.7%; in [8], 71.6%; in assay [9], 56%; in assay [10], 48.5%; in [11], 65.7%; in [12] it was 51.3%. The growth in assay [13] was 47%; in [14], 31.8%; in assay [15], 7.4% (active); in assay [16], 6.9% (active); in [17] it was 29.1%; in assay [18], 44.9%. Besides, the growth in assay [19] was -17.8% (active).

As to `Nc1nc2cc(-c3ccc4ncnc(NCc5ccccc5)c4c3)ccc2o1`, the growth in [1] was -44.9% (active); in assay [2] it was 10.6%; in assay [3], 2.26% (active); in [4], 22.1%; in assay [5] it was -75.2% (active); in assay [6], -5.93% (active). For the same molecule, the growth in assay [7] is -68.5% (active); in [8] it was -31.5% (active); in [9] it was -34.8% (active); in [10], 2.3% (active); in assay [11] it was -53.6% (active); in assay [12], -10.8% (active). Further, the growth in assay [13] is 16.7%; in assay [14], 24.1%; in [15], -25.6% (active); in [16] it was -20% (active); in assay [17] it was 40.3%; in [18] it was 25.4%. For the same molecule, the growth in assay [19] is -47.5% (active).

`COc1ccc2[nH]cc(-c3cc4nc(-c5cn(C)c6ncccc56)cc(N)n4n3)c2c1`: the growth was -9.65% (active) in assay [1]; -33.4% (active) in assay [2]; -40.6% (active) in assay [3]; -17.6% (active) in assay [4]; -26.4% (active) in assay [5]; 103% in assay [6]. The growth was -62.5% (active) in [7]; -57.6% (active) in [8]; -10.3% (active) in [9]; -15.6% (active) in assay [10]; 33.3% in [11]; -8.26% (active) in assay [12]. Besides, the growth in assay [13] was 52.5%; in assay [14], -53.3% (active); in assay [15], -24.8% (active); in [16], -81.3% (active); in [17], -96.5% (active); in assay [18], -66.2% (active). Besides, the growth in [19] is -75.9% (active).
